Experimental data reported in PubChem BioAssay (NCI).
This is part of a sample that, as a whole, favours compounds with a hit. Of some 83,000 tested, about 20% had one in any assay.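 A percent growth of 40 corresponds to 60% growth inhibition; 0 means no net growth; -100 means all cells died. Active threshold: below 10.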 The source made the active and inactive calls.

system: HS 578T breast; experiment: NCI-60 one-dose screen, 48 h (100 = growth as untreated, 0 = no growth, -100 = all killed); details: 10 µM unless noted
Experimental: Growth inhibition of the HS 578T human tumor cell line is measured as a screen for anti-cancer activity. Cells are grown in 96 well plates and exposed to the test compound for 48 hours. Compounds are tested at a single concentration, which is 10^-5 M for most compounds. The reported endpoint is percent growth (GI% or GIPRCNT), where numbers from 0 - 100% represent growth inhibition, and numbers from -100% - 0 represent cell death. For example, a value of 40 represents 60% growth inhibition. A value of 0 means no net growth occurred over the course of the experiment. A value of -40 indicates 40% of cells at the beginning of the experiment died by the end of the experiment. A value of -100 means all cells are dead at the end of the experiment.
NCI-60 Human Tumor Cell Lines Screen was performed using the standard one-dose NCI protocol, which is described in more detail at https://dtp.cancer.gov/discovery_development/nci-60/default.htm.
Compounds with GIPRCNT values below 10 were considered active. Activity score was based on GIPRCNT using the following formula: […]
Score is 0 for GIPRCNT values of 100 or above, 50 for GIPRCNT values of 0, and 100 for GIPRCNT values of -100.

Row | Compound | growth
1 | O=C(c1ccccc1)c1ccc(C2CCCCC2)cc1 | 103% (inactive)
2 | COc1ccccc1CNc1c2ccccc2nc2ccccc12 | 62% (inactive)
3 | CCCC/C=C/[C@@H]1C[C@H]1CCO | 101% (inactive)
4 | CC(C)(C)[Si](C)(C)OC1[C@@H](CNC(=O)NC(=O)NC(N)=O)O[C@@H](n2cnc3c(NC(=O)Nc4ccccc4)ncnc32)[C@H]1O[Si](C)(C)C(C)(C)C (stereo not given in full) | 77.1% (inactive)
5 | O=C1Nc2ccc(C(=O)O)cc2/C1=N/c1nnc(Sc2ccccc2)s1 | 96.8% (inactive)
6 | CCN1C(=S)N(c2ccccc2)C2NC(=S)N(/N=C/C=C/c3ccccc3OC)C21 (stereo not given) | 9.64% (active)
7 | COC(=O)CC[C@@H]1O[C@@H](c2cccc(C(F)(F)F)c2)[C@@H](O)[C@H]1O | 93.8% (inactive)
8 | Cn1ccnc1C(=O)/C=C/c1ccc(CC(=O)Nc2cc(C(F)(F)F)cc(C(F)(F)F)c2)cc1 | 66.6% (inactive)
9 | CC(=O)N1N=C(c2ccc(Nc3nc(Nc4ccccc4)nc(Nc4ccccc4)n3)cc2)CC1c1cccc([N+](=O)[O-])c1 (stereo not given) | 88.6% (inactive)
10 | COc1cc2oc(-c3cccc(NC(=O)c4ccccc4)c3)cc(=O)c2c(OC)c1OC | 97.2% (inactive)
11 | COc1ccc2cc1Oc1ccc(cc1)C[C@H]1c3c(cc4c(c3Oc3cc5c(cc3OC)CCN(C)[C@@H]5C2)OCO4)CCN1C | -6.41% (active)
12 | O=C1Nc2ccccc2/C1=C/c1nc2ccccc2c(=O)[nH]1 | 93.4% (inactive)
13 | COc1ccc(C/C(C)=C(\c2ccc(Cl)cc2)c2ccc(OCCN3CCCCC3)cc2)cc1 | 86.8% (inactive)
14 | CC(C)c1ccc(C(=O)Nc2sc3c(c2C(N)=O)CCC(=O)C3)cc1 | -4.09% (active)
15 | CSc1nc2ccccc2cc1/C=C1/C=C(c2ccccc2)NC1=O | 80% (inactive)
16 | NC(Cc1ccc(O)c([N+](=O)[O-])c1)C(=O)O (stereo not given) | 98.4% (inactive)
17 | O=c1scc(-c2ccc(C(F)(F)F)cc2)s1 | 92.1% (inactive)
18 | COCCn1cc(-c2csc(-c3cn(C)c4ccc(Br)cc34)n2)c2cccnc21 | 63% (inactive)
19 | O=C(Nc1ccccc1)Nc1ncnc2c1ncn2-c1ccc(Cl)cc1 | 79.8% (inactive)
20 | CCCc1c(OC(=O)c2ccccc2)nc2[nH]c(=O)sc2c1C | 99.9% (inactive)

Row | Compound | growth
21 | CS(=O)(=O)Nc1cc(-c2ccc3ncnc(Nc4ccc5c(cnn5Cc5cccc(F)c5)c4)c3c2)cnc1Cl | -14.8% (active)
22 | c1ccc(-c2oc(-c3ccccc3)c(CN3CCCCC3)c2CN2CCCCC2)cc1 | 34.3% (inactive)
23 | COc1cc(-c2nccc3[nH]c(-c4ccc5cc[nH]c5c4)nc23)cc(OC)c1OC | 31.1% (inactive)
24 | CCC(=C(c1ccc(OCCN2CCCCC2)cc1)c1ccc(OCCN2CCCCC2)cc1)c1ccc(Cl)cc1 | -77.1% (active)
25 | COc1ccc(CNc2c3ccccc3nc3ccccc23)cc1 | 58% (inactive)
26 | COc1cc2c(cc1OC)C(C)N(S(N)(=O)=O)CC2 (stereo not given) | 105% (inactive)
27 | Cc1ccc(-c2nc([P+](c3ccccc3)(c3ccccc3)c3ccccc3)c(S(=O)(=O)c3ccc(C)cc3)o2)cc1 | -9.93% (active)
28 | CCn1cc(C(=O)NNC(=S)Nc2ccc(C)cc2)c(=O)c2ccc(C)nc21 | 95.8% (inactive)
29 | O=C(c1nn(-c2ccccc2)c2c1CC(NCc1ccc(F)cc1)CC2)N1CCCCC1 (stereo not given) | 107% (inactive)
30 | N#CSc1c[nH]c2cccc(/C=C/C(=O)/C=C(/C=C/c3cccc4[nH]cc(SC#N)c34)OB(F)F)c12 | 26.3% (inactive)
31 | Cn1c(=O)c2nc(/C=C/c3ccccc3)c(=O)[nH]c2n(C)c1=S | 107% (inactive)
32 | OCCn1cc(-c2nc(-c3c[nH]c4ncccc34)cs2)c2cc(F)ccc21 | 70.9% (inactive)
33 | C=CCSc1nnc(NC(=O)CCl)s1 | 93.7% (inactive)
34 | COc1ccccc1NC(=O)N=Nc1c(O)[nH]c2ccccc12 | 87.8% (inactive)
35 | COC1=CC(c2ccc[nH]2)=N/C1=C\c1[nH]c(C)c(CC(=O)NCc2ccccc2)c1C | 24.6% (inactive)
36 | COc1cc2c(c(OC)c1OC)CCC(c1cccc(C(=O)Nc3ccc(C#N)cc3)c1)O2 (stereo not given) | 72.3% (inactive)
37 | COc1ccc(C(=O)Nc2cccc(-c3cc(=O)c4c(OC)c(OC)c(OC)cc4o3)c2)cc1 | 42.9% (inactive)
38 | COc1ccc(F)cc1/C=C/C(=O)/C=C(/C=C/c1cc(F)ccc1OC)OB(F)F | 19.9% (inactive)
39 | CN(c1cc2ncc(=O)[nH]c2cc1NC(N)=NCc1ccc(Cl)cc1)C1CCCCC1 | 64.2% (inactive)
40 | O=C(N/N=C/c1ccc(Cl)cc1)c1[nH]c2ccc(Cl)cc2c1-c1ccccc1 | 82% (inactive)
